Here are results for one compound from ChEMBL document CHEMBL1961873, “Compounds: GSK PKIS; Assays: Nanosyn kinase panel” (2012).

Test [1] concerns the target Sphingosine kinase 1 (Homo sapiens) (UniProt Q9NYA1). As to conditions: at 1 µM.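 Further: mean SPHK1 inhibition value reported from the GSK PKIS kinase panel screen.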
Test [2] addresses T1, Sphingosine kinase 2 (Homo sapiens) (UniProt Q9NRA0).
T1 sequence (whole entry): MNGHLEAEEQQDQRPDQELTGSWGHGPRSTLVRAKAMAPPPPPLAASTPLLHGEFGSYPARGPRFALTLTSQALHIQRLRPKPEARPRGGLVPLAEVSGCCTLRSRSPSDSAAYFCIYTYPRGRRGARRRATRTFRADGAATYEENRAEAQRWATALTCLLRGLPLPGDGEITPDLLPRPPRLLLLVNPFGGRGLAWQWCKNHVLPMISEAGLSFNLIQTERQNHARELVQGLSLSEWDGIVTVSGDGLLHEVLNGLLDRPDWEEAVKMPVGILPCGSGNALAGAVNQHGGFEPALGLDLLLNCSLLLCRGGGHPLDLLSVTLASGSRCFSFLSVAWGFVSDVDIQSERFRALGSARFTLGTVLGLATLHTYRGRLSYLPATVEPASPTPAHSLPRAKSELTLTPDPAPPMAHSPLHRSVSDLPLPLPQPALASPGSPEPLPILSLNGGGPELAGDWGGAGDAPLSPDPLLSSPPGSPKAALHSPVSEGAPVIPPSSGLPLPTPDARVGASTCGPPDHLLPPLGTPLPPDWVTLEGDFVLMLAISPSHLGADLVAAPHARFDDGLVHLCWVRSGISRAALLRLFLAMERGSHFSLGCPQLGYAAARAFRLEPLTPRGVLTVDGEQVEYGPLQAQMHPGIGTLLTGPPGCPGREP
As to conditions: at 0.1 µM.

Test [3] has as its target T1, Sphingosine kinase 2 (Homo sapiens). As to conditions: at 1 µM.
Test [4] concerns the target Casein kinase II subunit alpha (Homo sapiens) (UniProt P68400). As to conditions: at 0.1 µM.
Test [5] has the same target. As to conditions: at 1 µM.
Test [6] has as its target T2, Inhibitor of nuclear factor kappa-B kinase subunit alpha (Homo sapiens) (UniProt O15111).
T2 sequence (whole entry): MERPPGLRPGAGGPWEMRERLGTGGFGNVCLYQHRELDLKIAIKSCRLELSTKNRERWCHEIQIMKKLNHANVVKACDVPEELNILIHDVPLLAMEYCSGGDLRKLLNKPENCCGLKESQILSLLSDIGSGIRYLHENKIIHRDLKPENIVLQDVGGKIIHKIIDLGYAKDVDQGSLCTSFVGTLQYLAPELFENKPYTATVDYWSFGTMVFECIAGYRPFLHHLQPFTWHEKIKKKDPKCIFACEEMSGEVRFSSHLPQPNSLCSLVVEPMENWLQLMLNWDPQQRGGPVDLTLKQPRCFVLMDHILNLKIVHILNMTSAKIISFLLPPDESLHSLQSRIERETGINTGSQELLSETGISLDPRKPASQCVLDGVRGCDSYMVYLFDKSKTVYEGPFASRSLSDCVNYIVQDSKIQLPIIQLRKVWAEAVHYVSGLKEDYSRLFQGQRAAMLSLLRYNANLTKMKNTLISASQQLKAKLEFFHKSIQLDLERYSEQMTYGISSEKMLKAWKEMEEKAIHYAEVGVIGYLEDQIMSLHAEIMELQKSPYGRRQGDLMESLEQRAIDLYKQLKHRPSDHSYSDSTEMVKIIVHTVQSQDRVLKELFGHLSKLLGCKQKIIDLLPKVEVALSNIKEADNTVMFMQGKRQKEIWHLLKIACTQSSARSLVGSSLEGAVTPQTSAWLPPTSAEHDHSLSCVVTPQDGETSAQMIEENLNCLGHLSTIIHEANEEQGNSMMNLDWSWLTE
As to conditions: at 0.1 µM.

In test [7] the target is T2, Inhibitor of nuclear factor kappa-B kinase subunit alpha (Homo sapiens). As to conditions: at 1 µM.
Test [8] has as its target T3, Inhibitor of nuclear factor kappa-B kinase subunit beta (Homo sapiens) (UniProt O14920).
T3 sequence (whole entry): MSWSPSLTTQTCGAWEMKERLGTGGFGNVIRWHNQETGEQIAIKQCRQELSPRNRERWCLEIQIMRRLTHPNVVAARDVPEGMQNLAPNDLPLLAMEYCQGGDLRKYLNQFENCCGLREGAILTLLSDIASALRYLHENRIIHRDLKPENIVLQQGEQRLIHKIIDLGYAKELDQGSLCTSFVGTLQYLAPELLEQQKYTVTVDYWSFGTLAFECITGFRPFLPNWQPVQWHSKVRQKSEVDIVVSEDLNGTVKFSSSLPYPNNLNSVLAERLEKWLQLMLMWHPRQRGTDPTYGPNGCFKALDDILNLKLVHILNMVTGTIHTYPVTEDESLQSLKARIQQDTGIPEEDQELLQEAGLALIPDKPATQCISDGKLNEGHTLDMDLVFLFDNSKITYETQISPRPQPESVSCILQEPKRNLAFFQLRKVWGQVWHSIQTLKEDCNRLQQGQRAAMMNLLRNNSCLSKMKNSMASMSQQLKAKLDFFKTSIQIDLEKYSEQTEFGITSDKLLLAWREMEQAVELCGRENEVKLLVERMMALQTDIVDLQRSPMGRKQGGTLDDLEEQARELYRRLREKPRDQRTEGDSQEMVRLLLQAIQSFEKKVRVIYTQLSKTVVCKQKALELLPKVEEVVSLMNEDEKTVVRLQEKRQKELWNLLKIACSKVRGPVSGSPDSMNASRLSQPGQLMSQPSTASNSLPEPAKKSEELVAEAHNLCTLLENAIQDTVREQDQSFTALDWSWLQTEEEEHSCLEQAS
As to conditions: at 0.1 µM.

Test [9] addresses T3, Inhibitor of nuclear factor kappa-B kinase subunit beta (Homo sapiens). As to conditions: at 1 µM.
Test [10] has as its target T4, Inhibitor of nuclear factor kappa-B kinase subunit epsilon (Homo sapiens) (UniProt Q14164).
T4 sequence (whole entry): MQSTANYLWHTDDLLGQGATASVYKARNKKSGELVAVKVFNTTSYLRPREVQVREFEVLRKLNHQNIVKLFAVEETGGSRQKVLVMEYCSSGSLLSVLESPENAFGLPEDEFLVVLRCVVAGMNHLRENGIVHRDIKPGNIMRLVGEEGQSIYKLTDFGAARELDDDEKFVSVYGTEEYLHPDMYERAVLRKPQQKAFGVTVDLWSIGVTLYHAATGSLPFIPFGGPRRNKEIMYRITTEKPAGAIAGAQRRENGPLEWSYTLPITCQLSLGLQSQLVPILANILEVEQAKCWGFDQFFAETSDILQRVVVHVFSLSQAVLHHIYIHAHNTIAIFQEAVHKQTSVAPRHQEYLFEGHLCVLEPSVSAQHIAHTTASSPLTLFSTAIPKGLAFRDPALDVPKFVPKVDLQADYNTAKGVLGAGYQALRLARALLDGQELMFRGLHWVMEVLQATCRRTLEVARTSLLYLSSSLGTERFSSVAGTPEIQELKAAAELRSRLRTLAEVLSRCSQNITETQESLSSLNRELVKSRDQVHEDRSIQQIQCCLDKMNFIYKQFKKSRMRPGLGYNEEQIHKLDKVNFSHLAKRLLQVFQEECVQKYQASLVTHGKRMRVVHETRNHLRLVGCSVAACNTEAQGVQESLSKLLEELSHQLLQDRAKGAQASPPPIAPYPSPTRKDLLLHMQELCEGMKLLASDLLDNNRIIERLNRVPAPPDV
As to conditions: at 0.1 µM.

Test [11] deals with T4, Inhibitor of nuclear factor kappa-B kinase subunit epsilon (Homo sapiens). As to conditions: at 1 µM.
Test [12] concerns the target T5, Serine/threonine-protein kinase Nek1 (Homo sapiens) (UniProt Q96PY6).
T5 sequence (whole entry): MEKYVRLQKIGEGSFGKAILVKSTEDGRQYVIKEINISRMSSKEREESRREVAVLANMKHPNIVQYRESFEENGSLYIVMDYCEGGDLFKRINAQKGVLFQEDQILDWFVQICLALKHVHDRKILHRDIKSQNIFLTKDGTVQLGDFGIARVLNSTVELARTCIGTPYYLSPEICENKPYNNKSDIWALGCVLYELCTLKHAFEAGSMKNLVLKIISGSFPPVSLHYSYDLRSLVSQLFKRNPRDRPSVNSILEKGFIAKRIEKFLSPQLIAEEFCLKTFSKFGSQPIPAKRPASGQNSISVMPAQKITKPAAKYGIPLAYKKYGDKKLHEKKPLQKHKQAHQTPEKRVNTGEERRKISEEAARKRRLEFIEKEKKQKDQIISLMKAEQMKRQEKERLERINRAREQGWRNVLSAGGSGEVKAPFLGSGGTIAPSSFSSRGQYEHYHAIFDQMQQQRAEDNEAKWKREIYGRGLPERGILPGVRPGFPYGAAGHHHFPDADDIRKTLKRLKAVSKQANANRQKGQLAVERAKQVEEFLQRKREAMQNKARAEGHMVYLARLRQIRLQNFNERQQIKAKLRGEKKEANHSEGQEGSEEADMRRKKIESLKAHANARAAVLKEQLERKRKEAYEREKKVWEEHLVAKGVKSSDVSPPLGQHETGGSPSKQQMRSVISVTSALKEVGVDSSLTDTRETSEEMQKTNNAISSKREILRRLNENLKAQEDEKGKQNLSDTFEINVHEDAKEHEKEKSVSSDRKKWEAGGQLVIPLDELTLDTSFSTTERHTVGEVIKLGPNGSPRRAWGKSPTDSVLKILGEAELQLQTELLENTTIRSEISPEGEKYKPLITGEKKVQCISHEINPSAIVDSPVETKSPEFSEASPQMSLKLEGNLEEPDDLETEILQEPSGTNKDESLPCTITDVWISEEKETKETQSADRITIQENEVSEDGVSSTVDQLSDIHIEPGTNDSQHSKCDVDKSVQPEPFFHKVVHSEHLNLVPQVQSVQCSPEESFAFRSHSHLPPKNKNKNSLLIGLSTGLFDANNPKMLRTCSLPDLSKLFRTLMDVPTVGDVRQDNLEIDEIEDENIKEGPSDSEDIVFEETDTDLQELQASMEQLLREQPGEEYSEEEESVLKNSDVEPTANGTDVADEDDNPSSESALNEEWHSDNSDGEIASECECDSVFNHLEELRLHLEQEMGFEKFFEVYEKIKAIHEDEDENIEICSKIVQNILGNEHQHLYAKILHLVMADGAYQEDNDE
As to conditions: at 0.1 µM.

In test [13] the target is T5, Serine/threonine-protein kinase Nek1 (Homo sapiens). As to conditions: at 1 µM.
Test [14] deals with T6, Serine/threonine-protein kinase Nek2 (Homo sapiens) (UniProt P51955).
T6 sequence (whole entry): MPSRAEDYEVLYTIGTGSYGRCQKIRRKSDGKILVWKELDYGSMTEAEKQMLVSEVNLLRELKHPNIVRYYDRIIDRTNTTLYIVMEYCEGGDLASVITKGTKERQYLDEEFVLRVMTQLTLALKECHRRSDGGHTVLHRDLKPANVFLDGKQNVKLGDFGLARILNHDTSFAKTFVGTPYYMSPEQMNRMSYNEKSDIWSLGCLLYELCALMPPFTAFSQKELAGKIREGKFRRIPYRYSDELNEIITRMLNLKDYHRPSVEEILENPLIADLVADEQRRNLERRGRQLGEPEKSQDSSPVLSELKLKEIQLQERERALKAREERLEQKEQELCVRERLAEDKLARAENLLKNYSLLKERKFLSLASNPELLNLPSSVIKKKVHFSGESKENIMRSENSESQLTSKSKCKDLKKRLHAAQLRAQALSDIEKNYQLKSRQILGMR
As to conditions: at 0.1 µM.

The target in test [15] is T6, Serine/threonine-protein kinase Nek2 (Homo sapiens). As to conditions: at 1 µM.
For test [16], the target named is Serine/threonine-protein kinase Nek6 (Homo sapiens) (UniProt Q9HC98). As to conditions: at 0.1 µM.
Sequence of Serine/threonine-protein kinase Nek6 (Homo sapiens) (Q9HC98 whole entry): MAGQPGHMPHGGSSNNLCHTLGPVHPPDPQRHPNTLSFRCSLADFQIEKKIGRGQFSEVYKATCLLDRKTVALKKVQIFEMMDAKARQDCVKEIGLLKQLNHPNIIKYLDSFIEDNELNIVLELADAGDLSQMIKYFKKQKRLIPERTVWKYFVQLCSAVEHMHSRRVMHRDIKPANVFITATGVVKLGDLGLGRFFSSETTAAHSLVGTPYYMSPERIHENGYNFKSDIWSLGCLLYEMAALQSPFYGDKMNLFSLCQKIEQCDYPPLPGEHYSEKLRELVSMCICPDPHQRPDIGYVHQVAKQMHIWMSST
Test [17] has the same target. As to conditions: at 1 µM.
The target of test [18] is Serine/threonine-protein kinase Nek7 (Homo sapiens) (UniProt Q8TDX7). As to conditions: at 1 µM.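 Further: reported values are mean inhibition of NEK7 from the GSK PKIS kinase screening panel.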
Sequence of Serine/threonine-protein kinase Nek7 (Homo sapiens) (Q8TDX7 whole entry, looked up): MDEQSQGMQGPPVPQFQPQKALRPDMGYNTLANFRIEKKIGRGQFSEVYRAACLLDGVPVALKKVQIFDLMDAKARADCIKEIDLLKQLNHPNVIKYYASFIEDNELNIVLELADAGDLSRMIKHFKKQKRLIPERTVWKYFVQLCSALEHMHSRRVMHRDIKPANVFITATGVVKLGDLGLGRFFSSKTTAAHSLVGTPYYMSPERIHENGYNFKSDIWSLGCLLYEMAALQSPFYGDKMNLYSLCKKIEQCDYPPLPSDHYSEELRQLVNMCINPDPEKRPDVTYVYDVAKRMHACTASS
The target in test [19] is T7, Serine/threonine-protein kinase Nek9 (Homo sapiens) (UniProt Q8TD19).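 Further: reported value is the mean percent inhibition of NEK9.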
T7 sequence (whole entry): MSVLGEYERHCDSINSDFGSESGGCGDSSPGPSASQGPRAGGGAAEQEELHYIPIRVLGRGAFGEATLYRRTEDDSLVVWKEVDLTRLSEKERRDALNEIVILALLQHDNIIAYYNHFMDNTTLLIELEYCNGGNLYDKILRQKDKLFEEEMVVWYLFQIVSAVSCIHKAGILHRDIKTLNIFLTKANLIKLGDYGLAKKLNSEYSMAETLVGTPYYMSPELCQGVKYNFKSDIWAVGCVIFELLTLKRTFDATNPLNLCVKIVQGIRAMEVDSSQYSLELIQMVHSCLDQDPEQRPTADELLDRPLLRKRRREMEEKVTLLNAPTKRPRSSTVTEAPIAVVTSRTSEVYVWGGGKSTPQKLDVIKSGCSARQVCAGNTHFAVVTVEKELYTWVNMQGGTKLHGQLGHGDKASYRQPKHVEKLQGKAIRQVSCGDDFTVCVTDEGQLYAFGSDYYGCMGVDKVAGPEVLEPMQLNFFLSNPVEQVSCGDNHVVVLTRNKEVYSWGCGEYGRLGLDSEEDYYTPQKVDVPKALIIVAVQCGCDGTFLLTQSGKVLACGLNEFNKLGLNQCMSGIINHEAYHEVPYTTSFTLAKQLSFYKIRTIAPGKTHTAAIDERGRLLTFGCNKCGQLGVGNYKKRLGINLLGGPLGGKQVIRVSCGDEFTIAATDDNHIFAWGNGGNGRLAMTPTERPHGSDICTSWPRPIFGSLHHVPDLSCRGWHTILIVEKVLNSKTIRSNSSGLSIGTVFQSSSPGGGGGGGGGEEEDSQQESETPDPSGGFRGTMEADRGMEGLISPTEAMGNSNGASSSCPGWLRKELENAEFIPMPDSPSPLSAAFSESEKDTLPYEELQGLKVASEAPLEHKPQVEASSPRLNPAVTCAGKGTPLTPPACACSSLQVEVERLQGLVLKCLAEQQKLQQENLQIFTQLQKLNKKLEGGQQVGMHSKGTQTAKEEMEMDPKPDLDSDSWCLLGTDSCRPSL
As to conditions: at 0.1 µM.

Sequence of Casein kinase II subunit alpha (Homo sapiens) (P68400 whole entry, looked up): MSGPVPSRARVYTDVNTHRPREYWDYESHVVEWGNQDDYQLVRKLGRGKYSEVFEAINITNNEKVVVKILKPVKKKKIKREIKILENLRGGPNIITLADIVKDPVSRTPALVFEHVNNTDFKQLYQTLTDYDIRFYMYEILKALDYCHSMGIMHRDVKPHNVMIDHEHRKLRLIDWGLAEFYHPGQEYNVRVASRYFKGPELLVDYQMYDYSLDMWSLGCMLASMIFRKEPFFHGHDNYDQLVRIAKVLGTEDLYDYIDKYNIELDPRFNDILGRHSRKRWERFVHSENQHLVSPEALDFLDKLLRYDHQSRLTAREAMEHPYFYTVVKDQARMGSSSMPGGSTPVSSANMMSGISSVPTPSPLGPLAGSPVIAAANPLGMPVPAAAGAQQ
Sequence of Sphingosine kinase 1 (Homo sapiens) (Q9NYA1 whole entry): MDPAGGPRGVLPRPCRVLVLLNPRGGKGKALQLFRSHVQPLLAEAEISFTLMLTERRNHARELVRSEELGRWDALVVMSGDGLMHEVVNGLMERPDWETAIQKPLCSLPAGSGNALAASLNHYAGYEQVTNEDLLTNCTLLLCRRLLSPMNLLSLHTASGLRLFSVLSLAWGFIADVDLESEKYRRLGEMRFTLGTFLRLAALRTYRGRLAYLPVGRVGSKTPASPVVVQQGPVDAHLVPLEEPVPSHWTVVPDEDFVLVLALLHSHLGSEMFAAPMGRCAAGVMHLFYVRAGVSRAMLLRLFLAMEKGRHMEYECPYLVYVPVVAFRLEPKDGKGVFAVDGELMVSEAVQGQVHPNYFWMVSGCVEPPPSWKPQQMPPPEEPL

The inhibition is the change of the read-out against control, counted positive when it falls. `Cc1cc(-c2ccco2)cc(C)c1/C=C/c1cncc(-c2nn[nH]n2)c1`: the inhibition was -1.08% in test [1]; -0.36% in test [2]; 1.61% in test [3]; 1.49% in test [4]; 3.8% in test [5]; -1.31% in [6]. Further, the inhibition in [7] came out at 2.26%; in [8], 3.61%; in [9], 2.75%; in test [10] it was 4.22%; in test [11], 3.83%; in test [12], 1.34%. The inhibition in test [13] is 1.67%; in test [14], 1.03%; in test [15], 1.44%; in test [16] it was 0.53%; in test [17], -0.1%; in [18], 0.89%. Also, the inhibition in [19] came out at 3.25%.
